According to PubChem BioAssay AID1259313 (Sanford-Burnham Center for Chemical Genomics, 2017):
The campaign covered roughly 340,000 compounds. About 8,500 (2.5%) were called active.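 The calls were made as follows: active = melting temperature shift of at least 10% of the positive control shift, at one fixed dose; inactive = the rest.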 For the sample, actives were picked, then their nearest neighbours and some compounds at random.

tested on: Glutamate receptor ionotropic, NMDA 3A (GRIN3A) ligand-binding domain; test: binders of NR3A ligand-binding domain, primary screen, biophysical, differential scanning fluorimetry, uHTS (AID 1259313); settings: NR3A LBD differential scanning fluorimetry, at 25 µM, hits give high values, 0% = protein alone, 100% = glycine-bound protein

SMILES	Tm shift relative to glycine control
CC(=O)[C@@]12O[C@@H]1C[C@H]1[C@@H]3CC[C@H]4C[C@@H](O)CC[C@]4(C)[C@H]3CC[C@@]12C	0% (inactive)
CCOc1cc(CNn2c(C)nnc2SCC(=O)NC(C)(C)C)ccc1OCC(=O)NC(C)(C)C	-4.76% (inactive)
CC(C(=O)NC1CCCC1)N1CCN(S(=O)(=O)c2ccccc2Cl)CC1 (stereo not given)	16.8% (active)
Cc1sc(NC(=O)C2=COCCO2)c(C#N)c1C	-1.88% (inactive)
COc1cc(C(=S)NC2CCCCC2)ccc1O	-5.68% (inactive)
CC1=NCCN1S(=O)(=O)c1cccc([N+](=O)[O-])c1	0.43% (inactive)
N#Cc1ccccc1NC(=O)c1cccc(COc2ccc(Cl)cc2Cl)c1	7.12% (inactive)
COc1ccc2oc(C(=O)NCc3ccco3)c(C)c2c1	0.95% (inactive)
CCOC(=O)C1CCN(Cc2nnc(-c3cccc(Br)c3)o2)CC1	222% (active)
Cc1noc(C)c1S(=O)(=O)N(CC(=O)Nc1ccc2c(c1)OCCO2)c1ccc(C(C)C)cc1	1.36% (inactive)
Cc1c(CC(=O)N2CCN(C(=O)C3COc4ccccc4O3)CC2)c(=O)oc2c(O)c(O)ccc12 (stereo not given)	1.85% (inactive)
CCCCC1(C(=O)OCC)NC(c2ccc(O)cc2)C2C(=O)N(c3ccccc3)C(=O)C21 (stereo not given)	-1.17% (inactive)
NC(=S)Nc1c(Cl)cccc1Cl	2.25% (inactive)
O=S(=O)(c1cccc(Cn2nnc(-c3ccc(F)cc3)n2)c1)N1CCOCC1	0.18% (inactive)
CN(C(=O)c1cccc(NC(=O)Cc2ccc(NC(=O)C3CCCN(C(=O)C4CC4)C3)cc2)c1)C1CC1 (stereo not given)	1.17% (inactive)
CCC1CCCCN1CCNS(=O)(=O)c1ccc2c(c1)CCN2C(C)=O (stereo not given)	-1.49% (inactive)
O=C(COC(=O)C1CC2CCCC(C1)C2=O)NC(=O)c1ccccc1 (stereo not given)	-1.22% (inactive)
O=C1CSC(c2cccc(F)c2)N1c1ccc(O)cc1 (stereo not given)	-2.36% (inactive)
CC(Oc1ccccc1[N+](=O)[O-])C(=O)N/N=C/c1ccoc1 (stereo not given)	-0.52% (inactive)
O=C(CSc1nc(Nc2ccccc2)nc(N2CCOCC2)n1)Nc1cc(Cl)ccc1O	32.6% (active)
CC(C)NC(=O)CCCn1c(=S)[nH]c2cc3c(cc2c1=O)OCO3	-1.68% (inactive)
O=C(Nc1ccccc1)c1cc2ccccc2[nH]1	20.5% (active)
CCCNC(=O)c1cnc(-c2ccccc2)nc1-c1ccccc1	-1.35% (inactive)
CC1CN(C(=S)Nc2ccc(S(N)(=O)=O)cc2)CC(C)O1 (stereo not given)	-1.98% (inactive)
COCC1CCN(C(=O)c2ccc3oc(Cc4ccccc4)nc3c2)C1 (stereo not given)	-2.47% (inactive)
